This note sets out measurements from PubChem BioAssay (NCATS).

SMILES strings stand for the structures. Active and inactive are the calls of the source. How the calls were made is not given here.
Potency means the concentration at half of the fitted maximal effect.

The assay in a line: Immunotoxin (SS1P) sensitization/mitigation study. Vehicle arm (DMEM) (AID 1159513). To be noted: cell viability with vehicle (DMEM); series mostly up to 46.1 µM.
As to `Cc1nc(N)sc1-c1ccnc(Nc2ccc(N3CCOCC3)cc2)n1`, the Potency is 18.7 µM (active).

For the compound `CCN(c1ccccc1)c1cc(NC)[n+](C)c(C)n1`, the Potency was 18.7 µM (active).

For the compound `S=C(NCc1ccc2c(c1)OCO2)N1CCN(c2ncnc3c2oc2ccccc23)CC1`, the Potency was 0.372 µM (active).

Take `CC[C@@H](C)[C@H](NC(=O)[C@H](CC1CCCCC1)NC(=O)c1ccno1)C(=O)N1CCC2(CCc3ccccc32)CC1`: the Potency is 16.6 µM (active).

With `COc1nc(C)cnc1NS(=O)(=O)c1cccnc1-c1ccc(-c2nnco2)cc1`, the Potency result is “inactive”.

For the compound `O=C(Nc1cccnc1)N1CCC(Cc2cccc(Oc3ccc(C(F)(F)F)cn3)c2)CC1`, the Potency is 6.62 µM (active).

For `Cc1cc(C=c2sc3nc4ccccc4n3c2=O)c(C)n1-c1ccccc1`, the Potency was 9.35 µM (active).

For `O=C(Nc1ccc(F)c(C(F)(F)F)c1)Nc1nnc(-c2ccncc2)s1`, the Potency is 5.9 µM (active).

Regarding `Cc1cc(Nc2cc(N3CCN(C)CC3)nc(C=Cc3ccccc3)n2)n[nH]1`, the Potency was 0.833 µM (active).

Consider `Cc1cccc(C=NNc2cc(N3CCOCC3)nc(OCCc3ccccn3)n2)c1`, for which the Potency is 20.9 µM (active).

Turning to `COc1cc2ncnc(Nc3ccc(F)c(Cl)c3)c2cc1NC(=O)C=CCN1CCCCC1`, the Potency is 18.7 µM (active).

With `CNc1nccc(-c2cccnc2Oc2cc(C(=O)Nc3cccc(C(F)(F)F)c3)ccc2C)n1`, the Potency was 23.5 µM (active).

On to `CN1C(=O)C(Cc2c[nH]c3ccccc23)NC1=S` (centres undefined), for which the Potency result was “inactive”.

`CN([C@@H](Cc1ccc(OS(=O)(=O)c2cccc3cnccc23)cc1)C(=O)N1CCN(c2ccccc2)CC1)S(=O)(=O)c1cccc2cnccc12`: the Potency entry is “inactive”.
